Screening results (PubChem BioAssay)
PKA-R2B act – activators of PKA-R2B holoenzyme, primary screen, biochemical, fluorescence polarization, Cy5-IP20, human | cAMP-dependent protein kinase catalytic subunit beta (Homo sapiens) + cAMP-dependent … | PKA-R2B holoenzyme dissociation; R2B truncated from residue 108, S112A mutant; 0% DMSO only, 100% 113 µM cGMP | activation, % at 11.4 µM | actives 0.079% (n = 340,000) | AID 504700, 2011;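 active = activation above a cutoff set at the mean over all compounds plus 3 SD, cut at about 18% in these data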;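 note: higher means more holoenzyme dissociation and a rise in polarization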
CHT inh – inhibitors of human choline transporter CHT. CHT-expressing cells, membrane potential dye, choline response; stronger effect = lower value. B-score at 10 µM. High affinity choline transporter 1 (Homo sapiens), Q9GZV3. AID 488975, 2010. actives 0.86% (n = 310,000);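 active = B-score over 3 SD under the library average, and starting fluorescence ratio not unusually high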;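 note: choline stimulus applied at its EC90 after an EC20 pre-addition; B-score computed on integrated fluorescence ratio after choline addition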
CHT allo act – CHT positive allosteric modulators, primary screen, cell-based, membrane potential dye, choline EC20 | B-score at 10 µM | actives 0.49% (n = 310,000) | AID 488977, 2010 | CHT-expressing cells; stronger effect = higher value; LV-AA mutant CHT in HEK293 cells | High affinity choline transporter 1 (Homo sapiens), Q9GZV3;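 active = initial fluorescence not abnormally high and integrated response B-score, plate-corrected, over 3 SD above library mean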
TMEM16A act – TMEM16A chloride channel activators or potentiators, primary screen, cell-based, HTS | B-score at 10 µM | Anoctamin-1 (Mus musculus), Q8BHY3 | actives 0.3% (n = 340,000) | HEK293 TMEM16A/YFP-H148Q/I152L, iodide quench fluorescence; stronger effect = lower value;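 active = fluorescence-ratio B-score plate-corrected deviation score at least 3 library SD below zero, with starting fluorescence score within 5 deviations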;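 note: channel opened by trigger with iodide after compound preincubation; score built on the fluorescence ratio of max minus min over baseline; more negative score means more quench and so TMEM16A activation or potentiation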
TMEM16A inh – TMEM16A chloride channel inhibitors, primary screen, cell-based, HTS | HEK293 TMEM16A/YFP iodide influx fluorescence, ionomycin | normalized B-score (activity score, 25-100; higher = stronger inhibition) at 10 µM | actives 1.2% (n = 310,000);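 active = ratio plate-corrected score three or more library SD toward inhibition, starting fluorescence score within five deviations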;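 note: score derived from kinetic fluorescence span divided by baseline fluorescence per well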
PKA-R1A act – activators of PKA-R1A holoenzyme, primary screen, biochemical, fluorescence polarization, Cy5-IP20, bovine R1A, mouse PKAc | activation, % at 11.4 µM | actives 0.083% (n = 340,000) | cAMP-dependent protein kinase type I-alpha regulatory subunit (Bos taurus) + … | AID 504707, 2011 | PKA-R1A dissociation; scaled: DMSO 0%, 113 µM cGMP 100%;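 active = percent activation above the mean of all tested compounds plus 3 SD, cut at about 19% in these data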;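 note: higher means more PKAc released from R1A so a rise in polarization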
CHT inh conf – CHT inhibitors, confirmation, cell-based, membrane potential dye, duplicate | shares compounds with CHT inh | CHT activity remaining % of control (stronger effect = lower value), % at 10 µM | CHT-expressing cells, choline membrane potential dye; LV-to-AA substituted CHT, HEK293 cells | actives 70% (n = 2,400) | AID 493221, 2011;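 active = choline transporter activity left, mean of duplicates at 10 µM, below buffer-only control mean minus 3 SD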;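 note: depolarization triggered by choline at its EC90 following an EC20 pre-addition; 0% = hemicholinium-3 full block and 100% = buffer-only control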
HEK293 MPD ctr – membrane potential effects in parental HEK293, counter-screen for CHT inhibitor project, cell-based, membrane potential dye. AID 493222, 2011. choline response; active = decrease or increase beyond buffer ±3SD. shares compounds with CHT inh. membrane potential ratio readout (active if shifted either direction beyond buffer ±3SD; no single direction) at 10 µM. actives 4% (n = 2,400);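 note: parental cells lack the transporter so any hit is non-specific; ratio is peak minus trough fluorescence over baseline after EC90 choline challenge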
* hit, by the source's call; i = inactive; / = no result given. In the library only some 2.5% were active in any assay of this set; here they are far more common.

SMILES	PKA-R2B act	CHT inh	CHT allo act	TMEM16A act	TMEM16A inh	PKA-R1A act	CHT inh conf	HEK293 MPD ctr
O=C(Nc1ncccc1O)c1cccc(S(=O)(=O)N2CCc3ccccc32)c1	2	i	i	i	i	-7	/	/
CC(Sc1ccccc1)C(=O)NCCc1ccccc1 (centres undefined)	-3	i	i	i	i	10	/	/
O=C(C[n+]1cccc2ccccc21)c1ccc(Cl)cc1	-8	-8*	i	i	i	-10	37%*	i
Cc1c(C#N)c(NC(=O)CCl)n(Cc2cccs2)c1C	-3	-6.1*	i	i	i	13	i	i
CN(C)CC(=O)Nc1ccc(S(N)(=O)=O)cc1	-4	i	i	i	i	-6	/	/
O=C(COC(=O)C1CC(=O)N(Cc2ccco2)C1)Nc1ccccc1[N+](=O)[O-] (centres undefined)	-12	/	/	i	/	-5	/	/
Cc1ccc(-n2c(SCC(=O)NC3CCS(=O)(=O)C3)nc3ccccc3c2=O)c(C)c1 (centres undefined)	-3	/	/	/	/	-5	/	/
O=C1Nc2ccc(S(=O)(=O)N3CCCC3)c3cccc1c23	-16	i	i	i	i	-6	/	/
COc1cccc(-c2cc(C(=O)NN3CCOCC3)c3ccccc3n2)c1	-1	-10*	i	i	i	-8	i	i
Cc1cccc(CSCC(=O)N2CCN(S(=O)(=O)c3ccccc3C#N)CC2)c1	-5	/	/	/	/	-13	/	/
COc1ccc([N+](=O)[O-])c(S(=O)(=O)c2ccc(Cl)cc2)n1	-5	-6.6*	i	i	i	0	48%*	i
COc1ccc2c(c1)c(C(=O)CNc1nc(C)cs1)c(C)n2C	9	-5*	i	i	i	-3	38%*	2.7*
CC(C)CC(=O)Nc1ccccc1N1CCN(C(=O)c2ccccc2)CC1	-4	-5.1*	i	i	i	7	i	i
CCCCCc1cc(=O)oc2c(C(CCN(CC)CC)c3cc(OC)c(OC)c(OC)c3)c(OC)cc(OC)c12 (centres undefined)	3	-5.8*	i	i	i	5	51%*	i
COC(=O)Nc1ccc(S(=O)(=O)NNC(=O)c2c(O)c3ccccc3n(C)c2=O)cc1	-6	-5.8*	i	i	i	2	43%*	i
CC(C)N(Cc1nccn1C)C(=O)c1cc(COc2ccc3ncccc3c2)on1	6	i	i	i	i	-3	/	/
N#CCCn1nc(-c2ccccc2)cc1Nc1ccccc1NC(=O)C(F)(F)F	3	i	i	i	i	-5	/	/
CCOc1cc(C(=S)N2CCN(C)CC2)ccc1OCC(=O)N1CCCC1	1	i	i	i	i	-4	/	/
CCCCOC(=O)n1c(SCC(=O)N(CC)CC)nc2ccccc21	-5	-5.2*	i	i	i	-1	i	i
O=C(CSc1ccccc1)NNC(=O)c1ccccc1O	-5	i	i	i	i	-3	/	/
Cc1nn(C(=O)c2ccco2)c(C)c1Sc1ccc([N+](=O)[O-])cc1	2	i	i	i	i	-5	/	/
C1=C2C[N+]3(CCCC3)CC2Cc2ccc3ccccc3c21 (centres undefined)	0	-7.6*	i	i	i	2	46%*	2.6*
COc1ccc(C=Nc2ccc3[nH]ncc3c2)c(O)c1	0	i	i	i	i	2	/	/
COc1ccccc1CCNC(=O)c1ccc(OC)c(OC2CCN(C(C)C)CC2)c1	3	-12*	i	i	i	-16	8.6%*	i
O=c1oc2ccccc2cc1-c1nc2ccccc2o1	3	i	i	i	i	9	/	/
SMILES	PKA-R2B act	CHT inh	CHT allo act	TMEM16A act	TMEM16A inh	PKA-R1A act	CHT inh conf	HEK293 MPD ctr
O=C(CSc1nc(-c2ccccc2)cs1)NCCCN1CCCC1=O	-8	/	/	i	/	-5	/	/
CCCc1cc2c(=O)c(-c3ccccn3)c(C)oc2cc1O	0	-12*	i	i	i	5	9.4%*	i
Cc1nnc(C)n1/N=C/c1cc(Br)cc(Br)c1O	-25	-6.8*	i	i	i	3	34%*	i
Oc1ccc(-c2[nH]ncc2-c2ccc(Br)cc2)c(O)c1	1	i	i	i	i	-8	/	/
CC(Sc1ccc(Cl)cc1)C(=O)NCC(c1ccco1)N1CCCCC1 (centres undefined)	-6	i	i	i	i	-6	/	/
O=[N+]([O-])c1ccc(SCCc2ccccn2)cc1	-8	-6.5*	i	i	i	6	53%*	i
Cn1ncc2c(N3CCC(Cc4ccccc4)CC3)ncnc21	1	-6.6*	i	i	i	8	66%*	i
Cc1ccc2c(COC(=O)c3c(C)noc3C)cc(=O)oc2c1	3	-5.9*	i	i	i	-5	i	i
O=C(CC1Nc2cccc3cccc(c23)NC1=O)Nc1ccc(F)cc1 (centres undefined)	8	-5.1*	i	i	i	0	i	i
COc1cc2ccccc2cc1C(=O)NCC(c1cccs1)N(C)C (centres undefined)	1	i	i	i	i	-3	/	/
Cc1ccc(S(=O)(=O)/N=C2/NC(=O)/C(=C\c3ccco3)S2)cc1	-11	i	i	i	i	7	/	/
